KB-3-1 tox – KB-3-1 parental cell cytotoxicity; KB-3-1 viability, CellTiter-Glo ATP luminescence, 72 h; actives 1.4% (n = 400,000); AID 1347075; Potency, µM (titrated, usually from 46.1 µM), hits mostly cytotoxic; also: nearly all actives have a fitted effect of over 60% in size
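Cytotoxicity in the drug-sensitive parental line KB-3-1 was scored as loss of CellTiter-Glo luminescence following 72 h incubation with compound. Values come from curve fitting of normalized concentration-response data.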
HT1080 IDH1KD tx – toxicity to HT-1080 IDH1 knockdown cells (counter line); HT-1080 IDH1 knockdown viability, ATP luminescence, 48 h; Potency, µM (highest dose often 46.1 µM), inactives show at the highest dose activity, negative = toxicity, most hits filed as cytotoxic; actives 2% (n = 360,000);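 also: 0% = DMSO wells and -100% = cell-free medium wells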
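IDH1KD HT-1080 cells, 750/well, RPMI + 5% FBS; compound pinned after 2 h settling; 48 h, 37 °C; CellTiter-Glo luminescence; % activity normalised to DMSO and no-cell wells; curves fitted, classed by r2 and efficacy.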
DT40 TDP1 CPT – DT40-hTDP1 cell growth loss with CPT | chicken DT40 Tdp1-/-;hTDP1 cells + 20 nM CPT, ATP luminescence, 48 h | actives 12% (n = 420,000) | Potency, µM (series often up to 46.2 µM), without a hit: at the top dose activity change, negative = growth inhibition, usual class: inhibitors; also: nearly all actives have a fitted effect of over 55% in size
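Chicken DT40 Tdp1-/- cells complemented with human TDP1, 400 cells/well, exposed to compounds plus 20 nM camptothecin for at least 48 h at 37 C; viability read as ATP content by CellTiter-Glo luminescence.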
KB-V1 cytotox – kills drug-selected multidrug resistant KB-V1 cells. Potency, µM (top dose mostly 46.1 µM), hits mostly cytotoxic. actives 3.4% (n = 400,000). AID 1347076. KB-V1 MDR cells viability, CellTiter-Glo, 72 h; also: nearly all actives have a fitted effect of over 60% in size
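KB-V1 MDR subline cells in DMEM (phenol-red free, 10% FBS) exposed to compounds in qHTS concentration series for 72 h at 37 degrees C. Viability read by CellTiter-Glo luminescence; concentration-effect curves fitted after normalization and correction.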
HT1080-NT tox – kills 2HG-producing HT-1080-NT fibrosarcoma cells; HT-1080-NT fibrosarcoma viability, CellTiter-Glo ATP luminescence, 48 h; Potency, µM (series often up to 46.1 µM), inactives show at the highest dose activity, negative = less viability, usual class: cytotoxic; actives 1.6% (n = 360,000);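 also: NT is the 2HG producing partner of a matched IDH1 knockdown line; 0% = DMSO-treated cells and -100% = media-only wells without cells; nearly all actives have a fitted effect of over 55% in size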
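Viability of the 2HG-overproducing fibrosarcoma line after 48 hours of compound exposure at 37 degrees C was determined by luminescence with CellTiter-Glo, and concentration-effect curves were then fitted and categorized.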
TDP1 cell noCPT – qHTS for Inhibitors of human tyrosyl-DNA phosphodiesterase 1 (TDP1): qHTS in cells in absence of CPT | DT40 Tdp1-/- hTDP1 cells, no CPT, ATP luminescence, 48 h | Potency, µM (highest dose often 46.2 µM), inactives show at the highest dose activity change, negative = growth inhibition, hits mostly inhibitors | actives 15% (n = 420,000); also: nearly all actives have a fitted effect of over 55% in size
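Readout: luminescence from CellTiter-Glo after 30 min in the dark at RT. Cells: DT40 Tdp1-/- with stable hTDP1, 400/well. Exposure: compounds alone, ≥48 hr, 37 °C.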
Starred values were filed as active, the others as inactive; i = inactive; ? = inconclusive; / = no result given. Compounds with a hit are over-represented: about 19% of the library has one in this group of screens. Calls follow the shape of the dose curve; as a rule, active = well fitted curve in the direction sought with a large enough effect; inconclusive = small, poorly fitted or top-dose-only effect, or another doubt; inactive = no such curve, though single readings can be large; an effect the other way counts as inactive or inconclusive. Unless noted, % is scaled to controls: 0 for no effect and ±100 for the full control effect; potency is read from the fitted curve at half-maximal effect.

SMILES | KB-3-1 tox | HT1080 IDH1KD tx | DT40 TDP1 CPT | KB-V1 cytotox | HT1080-NT tox | TDP1 cell noCPT
CC(C)C[C@@H](COCc1cccc(Cl)c1)N1CCN(C(=O)c2cccc(C(F)(F)F)c2)CCC1=O | i | ? | ? | ? | ? | 16µM*
COc1ccccc1Nc1nc(N)nc(CSc2nccc(C)n2)n1 | i | 3% | 3% | i | 2% | -1%
CCOC(=O)N1CCN(Cc2nc3ccc([N+](=O)[O-])cc3c(=O)n2-c2ccccc2F)CC1 | ? | -18% | ? | ? | ? | 23µM*
COc1ccc(N/N=C(\C#N)C(N)=O)cc1 | i | -6% | 11% | i | -24% | -1%
Cc1ccc(OCC(=O)Nc2ccc(OCc3cc(=O)n4ccsc4n3)cc2)cc1 | i | / | 1% | i | / | -16%
CC1=C(C(N)=O)C(c2ccccc2)n2nc(-c3ccncc3)nc2N1 (stereo not drawn) | i | -1% | -6% | i | -3% | -6%
Cc1ccc(CNC(=O)c2nc(SCc3ccc(C)cc3)ncc2Cl)cc1 | / | / | -10% | / | / | ?
CC(C)c1ccc(/C=N/NC(=O)CN(c2cccc(Cl)c2Cl)S(C)(=O)=O)cc1 | ? | 21µM* | 29µM* | ? | 18µM* | ?
O=C(c1cccs1)c1cn(CCOc2ccc(F)cc2)c2ccccc12 | / | / | 16µM* | / | / | 21µM*
Cn1c(N)c(C(=O)CSc2nnc(-c3ccccc3F)n2N)c(=O)n(C)c1=O | i | 5% | 1% | i | 0% | 14%
Cc1ccc(S(=O)(=O)NCC(c2ccco2)N2CCc3ccccc32)cc1 (stereo not drawn) | i | -4% | ? | ? | -10% | ?
O=c1c(-c2ccc(F)cc2)nc2cnc(N3CCOCC3)nc2n1C1CC1 | / | / | 3% | / | / | 16%
CN(/N=C/c1ccncc1)c1cnc2ccccc2n1 | i | -21% | -12% | ? | -26% | ?
Cc1nc2ccccc2c2oc(C(=O)Nc3ccc4c(c3)OCCO4)cc12 | ? | -7% | 15µM* | ? | -13% | 15µM*
O=C(CSc1ccccc1)NNC(=O)c1ccncc1 | i | 18% | -3% | ? | 13% | -18%
CCN1CCN(c2nc(-c3cccnc3)nc3ccccc23)CC1 | i | -1% | -23% | i | -27% | -13%
COc1ccc(/C=C/C(=O)NC(=S)NNC(=O)Cc2cccs2)cc1OC | i | -26% | 16µM* | i | -20% | ?
CCCCCCC(=O)OCC(=O)c1ccc2c(c1)NC(=O)CO2 | ? | 13% | 8.2µM* | i | 2% | 13µM*
COCCNC(=O)CSc1nc(-c2ccc(C)cc2)[nH]c1-c1ccc(OC)cc1 | i | / | ? | i | / | ?
CC(NC(=O)CSc1nc2c(c(C(F)(F)F)n1)CCc1ccccc1-2)c1ccccc1 (stereo not drawn) | ? | -10% | ? | ? | -14% | 23µM*
CCOc1ccccc1C(=O)NC(C(=O)NCc1ccc(F)cc1)C(C)C (stereo not drawn) | i | -4% | ? | ? | -4% | ?
CCCCSc1nnc(CCCCCNC(=O)OC(C)(C)C)o1 | i | -3% | ? | i | 4% | ?
C[C@@H]1O[C@@H](O[C@H]2[C@H](Oc3cc(O)c4c(c3)OC(c3ccc(O)cc3)CC4=O)O[C@H](CO)[C@@H](O)[C@@H]2O)[C@H](O)[C@H](O)[C@H]1O (stereo partly drawn) | i | 13% | 1% | i | ? | 2%
CCCCC1(CC(=O)OC)C(=O)N(c2ccccc2)N(c2ccccc2)C1=O | i | 3% | 7% | i | 3% | -23%
Cc1ccc(CN2CCN(/N=C\C(Br)=C\c3ccccc3)CC2)cc1 | i | ? | 2.6µM* | ? | ? | 8.2µM*
SMILES | KB-3-1 tox | HT1080 IDH1KD tx | DT40 TDP1 CPT | KB-V1 cytotox | HT1080-NT tox | TDP1 cell noCPT
CS(=O)(=O)N(Cc1ccc(Cl)cc1)c1ccc(C(=O)Nc2cccnc2)cc1 | ? | ? | -17% | 21µM* | -10% | -29%
C[C@@H]1COC(=O)[C@@H](CC(=O)OC(C)(C)C)C/C=C\C[C@H](CC(=O)NCCO)C(=O)N1 | i | 3% | 1% | i | 5% | 4%
CC(C)CCNC(=O)c1ccc2c(c1)NC(=O)C(C(C)C)N2 (stereo not drawn) | i | / | -29% | i | / | -3%
COCc1cc(=O)oc2cc(NC(=O)c3ccc(C(C)(C)C)cc3)ccc12 | i | 6% | 9.2µM* | i | 6% | 15µM*
CCCCn1c(SCC(=O)NNC(=O)c2ccccc2)n[nH]c1=O | i | 3% | -2% | i | -6% | -6%
COc1cc2c(cc1OC)C1C(=O)c3ccc4c(c3OC1CO2)C=CC(C)(C)O4 (stereo not drawn) | / | / | 0.082µM* | / | / | 0.065µM*
COc1ccc(NC(=O)c2cccc(N3C(=O)C4C5C=CC(C6CC56)C4C3=O)c2)c(OC)c1 (stereo not drawn) | i | -2% | ? | i | 0% | ?
Cc1ccc(-n2nc(C)c(C3(O)C(=O)N(C(C)C)c4ccccc43)c2N)cc1 (stereo not drawn) | i | 2% | 10µM* | i | -1% | 12µM*
O=S(=O)(c1ccccc1)N1CCN(C/C=C/c2ccccc2)CC1 | i | -21% | -19% | i | -12% | 3%
COC(=O)c1cc(Br)c(=O)n(CCC2=CCCCC2)c1 | i | 7% | 21µM* | i | 5% | ?
Cc1cc(CSC(=N)N)c(CSC(=N)N)cc1C | i | 1% | ? | i | -5% | 23µM*
O=C1Nc2ccccc2/C1=C\C(=O)c1ccccc1 | i | ? | 2.9µM* | i | 18µM* | 2.1µM*
COc1ccc(OC)c(CNC(=O)c2ccc3c(c2)c(C)c(C)n3Cc2ccc(Cl)cc2)c1 | ? | / | 16µM* | ? | / | ?

Bioassay records deposited in PubChem by National Center for Advancing Translational Sciences (NCATS).
